From PubChem BioAssay (NCATS) come the findings set out here.

“And” between values parts separate entries of the source, which are not always exact repeats. Identical values can stand only once. A number with no mark means an inactive call. Records with an inconclusive call do not appear. The source made the active and inactive calls. Unless noted, calls follow the shape of the dose curve; as a rule, active = well fitted curve in the direction sought with a large enough effect; inconclusive = small, poorly fitted or top-dose-only effect, or another doubt; inactive = no such curve, though single readings can be large; an effect the other way counts as inactive or inconclusive.

Test [1] is described as follows: AP1 Signaling Pathway (AID 357; active = well fitted curve in either direction with a large enough effect, not every such curve was filed as active; also: % is scaled to controls: 0 for no effect and ±100 for the full control effect). The note with it: ME-180 AP-1-bla reporter, EGF-induced, beta-lactamase ratio, 5 h. An outline of the steps: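 AP-1-bla ME-180 cells with beta-lactamase reporter under AP-1 response element, stimulated with EC50 EGF; compounds titrated, 5 hours at 37 degrees Celsius. CCF4 read at 460/530 nm ratio; positive and negative modulators judged by AC50.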

A short description of test [2]: Stat Signaling Pathway (AID 446; active = well fitted curve in either direction with a large enough effect, not every such curve was filed as active;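 also: ME-180 cervical cancer cells given 40 pM IL-6 alongside compound; SIE-controlled beta-lactamase reporter measured as 460/530 nm FRET emission ratio; % is scaled to controls: 0 for no effect and ±100 for the full control effect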). The note with it: ME-180 (cervical carcinoma) SIE beta-lactamase reporter, IL-6 stimulated, 5 h. The gist of the method:
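ME-180 SIE-bla cells; overnight plating; cpd + IL-6 40 pM, 5 h, 37 C; LiveBLAzer 2.5 h RT; 460/530 nm emission ratio. Normalized to 300 pM IL-6 and 125 nM JAK inhibitor controls.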

Test [3] is described as follows: NFAT Signaling Pathway (AID 444; active = well fitted curve in either direction with a large enough effect, not every such curve was filed as active;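 also: carbachol stimulus at about its EC50 of 1 µM final; % is scaled to controls: 0 for no effect and ±100 for the full control effect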). The note with it: Jurkat NFAT-bla M1, carbachol, beta-lactamase ratio, 5 h; at 38 µM (top of the series) unless noted. The gist of the method: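 Read-out: CCF4 FRET ratio (460 nm/530 nm) after 1 h RT dye loading, used for %activity and AC50 from titration series. Cells: Jurkat NFAT-β-lactamase/M1 line, treated with compound plus 1 uM carbachol for 5 h, 37 °C.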

Test [4] addresses Glucocorticoid receptor (Homo sapiens) (UniProt P04150). Description: GR-GFP Redistribution (AID 450;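 active = compounds whose dose series gives a full or clear partial fitted curve of increased nuclear translocation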; also: potency is read from the fitted curve at half-maximal effect). Particulars: U2OS GR-GFP nuclear translocation, laser cytometry, 2 h.
Test [5] has the same target. Description: GR-EFC Redistribution (AID 451; calls by dose curve; also: potency is read from the fitted curve at half-maximal effect). The note with it: CHO-K1 GR-EFC translocation, beta-gal luminescence, 2 h. The gist of the method: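 Translocation of GR-ED fusion to nuclear EA restores b-gal, read by luminescence after 1 h room-temperature detection. Engineered CHO-K1 biosensor cells, 1,000/well, exposed 2 h at 37 C to titrations up to 46 uM final.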
Test [6] has as its target 3',5'-cyclic-AMP phosphodiesterase 4B (Homo sapiens) (UniProt Q07343). Description: qHTS Assay for Inhibitors of PDE-IV (AID 607; active = well fitted activation curve with a large enough effect in the main read-out, with a control signal flat, not every such curve was filed as active; also: % of control where 0% means no effect). The note with it: HEK293 ACTOne CNG channel cells, membrane potential fluorescence; series mostly up to 22.9 µM. An outline of the steps:
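ACTOne HEK293 cells carry a modified cAMP-gated CNG channel and express endogenous PDE4; plated 1000 cells/well, compounds up to 22.9 uM final. Membrane-potential dye fluorescence (ex 535/em 590) was read; parental cells received 10 uM forskolin + 100 uM RO 20-1724.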
(In general: qHTS replaces the single test concentration by a dilution series.)

The target of test [7] is Cytochrome P450 1A2 (Homo sapiens) (UniProt P05177). Description: p450-cyp1a2 (AID 410; calls by dose curve; also: potency is read from the fitted curve at half-maximal effect;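 as to activity change, negative = inhibition: -100% = full effect of reference inhibitor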). Particulars: recombinant CYP1A2, luciferin-ME demethylation, luminescence; series mostly up to 57 µM. The gist of the method: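 Luminescent readout of luciferin formed from Luciferin-ME by human CYP1A2; data normalized against complete inhibition by 57 uM furafylline. Enzyme 20nM, substrate 100uM at Km, 100mM KPO4 buffer, 60 min reaction at room temperature.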

The target of test [8] is Mitogen-activated protein kinase 10 (Mus musculus) (UniProt Q61831). Description: JNK3 AlphaScreen Assay (AID 530; active = well fitted curve in either direction with a large enough effect, not every such curve was filed as active;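 also: kinase came from lysate of stimulated human HepG2 cells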; also: potency is read from the fitted curve at half-maximal effect;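 as to activity change, negative = inhibition: signal reports phosphorylation of biotinylated GST-cJun 1-79 at Ser73 with 10 µM ATP; % is scaled to controls: 0 for no effect and ±100 for the full control effect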). The note with it: JNK3 lysate, c-Jun phosphorylation; series mostly up to 57.1 µM. An outline of the steps:
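Compound titrations were preincubated 15 minutes at room temperature with substrate, antibody and pre-activated JNK3-containing HepG2 lysate. Reactions were started with 10 uM ATP and stopped with EDTA-containing bead buffer for AlphaScreen detection.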

A short description of test [9]: Cell Viability - BJ (AID 421; calls by dose curve;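 also: potency is read from the fitted curve at half-maximal effect; cells exposed to compound for 40 hours at 37 °C before readout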). The note with it: BJ fibroblast viability, qHTS. The gist of the method: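 Luminescent ATP signal (CellTiter-Glo, 20 min at room temperature) served as the read-out of viable BJ cells after 40 hours of compound treatment. Responses were scaled between DMSO and 100 uM tamoxifen, and AC50 values were obtained by Hill modeling.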
The nature of test [10]: Cell Viability - Jurkat (AID 426;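 active = dose-dependent loss of cell ATP signal giving a full or clear fitted curve, ranked by lower potency value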; also: potency is read from the fitted curve at half-maximal effect). Particulars: qHTS. The gist of the method: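 qHTS, 1536-well; Jurkat E6-1, 5000 cells/well, complete medium; cpd 40 hr, 37 °C; CellTiter-Glo 20 min RT; luminescence. AC50 by Hill fit.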
Test [11] is described as follows: Cell Viability - Hek293 (AID 427;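 active = compounds whose dose-response curve shows a full or clear partial loss of cell viability, called from curve shape rather than a numeric limit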;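 also: potency is read from the fitted curve at half-maximal effect; cells exposed to compound for 40 hours at 37 °C before reading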). The note with it: qHTS. An outline of the steps: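 Luminescent ATP read-out (CellTiter-Glo, 20 min RT) after 40 hr compound exposure at 37 °C in complete medium. Signal normalized to DMSO (basal) and 100 uM tamoxifen (100% inhibition); concentration-response fitted with the standard Hill equation to give AC50.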
A short description of test [12]: Cell Viability - MRC5 (AID 434; calls by dose curve;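 also: potency is read from the fitted curve at half-maximal effect; potency reflects cytotoxicity seen as loss of intracellular ATP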). Particulars: MRC5 lung fibroblast viability, qHTS. An outline of the steps:
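qHTS cytotoxicity in human lung fibroblast MRC5 cells; 40 hr treatment, 37 °C; cellular ATP by luciferase luminescence; DMSO = 0%, 100 uM tamoxifen = 100% inhibition; Hill-fit AC50.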

Test [13] can be described thus: Cell Viability - SK-N-SH (AID 435; calls by dose curve;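 also: potency is read from the fitted curve at half-maximal effect; compound exposure lasted 40 h at 37 °C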). The note with it: SK-N-SH neuroblastoma cell viability qHTS. An outline of the steps: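 SK-N-SH human neuroblastoma cells (1500/well) were exposed to compounds in complete medium for 40 h at 37 °C, and intracellular ATP was then measured by CellTiter-Glo luminescence. AC50 was taken from Hill fits, normalized to DMSO and 100 uM tamoxifen.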

The nature of test [14]: Cell Viability - NIH 3T3 (AID 541). Also: nearly all actives have a fitted effect of over 25% in size. Also: potency is read from the fitted curve at half-maximal effect.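 As to activity change, negative = cytotoxicity: plate controls were DMSO alone for no effect and tamoxifen positive control for full effect.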 Particulars: NIH 3T3 cell viability, qHTS; activity change, negative = cytotoxicity: at 92.2 µM (top of the series). The gist of the method: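 Luminescent ATP signal (CellTiter-Glo) served as the viability read-out after NIH 3T3 cells were exposed to compounds over a concentration range for 40 hr at 37 °C. Hill-equation modelling of concentration-response data gave AC50.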

A short description of test [15]: Cell Viability - HUV-EC-C (AID 542). Also: % is scaled to controls: 0 for no effect and ±100 for the full control effect; nearly all actives have a fitted effect of over 35% in size. The note with it: HUV-EC-C endothelial cell viability, qHTS; series mostly up to 92.2 µM. The gist of the method:
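qHTS cytotoxicity: HUV-EC-C, 1000 cells/well, 5 hr settle, compound 40 hr 37 °C, CellTiter-Glo, luminescence. AC50 via Hill equation.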

Test [16] in a line: Cell Viability - H-4-II-E (AID 543). Also: % is scaled to controls: 0 for no effect and ±100 for the full control effect; nearly all actives have a fitted effect of over 35% in size. Particulars: H-4-II-E rat hepatoma viability; series mostly up to 92.2 µM. The gist of the method:
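Luminescent ATP signal (CellTiter-Glo) served as the viability read-out, with cytotoxicity seen as a concentration-dependent ATP drop. Cells were treated for 40 hours in complete medium. AC50 values derive from Hill-equation modelling.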

A short description of test [17]: Cell Viability - Renal Proximal Tubule (AID 545).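 Also: 0% = DMSO only and -100% = 100 µM tamoxifen; nearly all actives have a fitted effect of over 40% in size.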 Particulars: renal proximal tubule cells viability, primary cells of rat origin; activity change, negative = cytotoxicity: at 91.7 µM (top of the series). An outline of the steps: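 Primary rat renal proximal tubule cells (1000/well) were treated with compounds for 40 hr at 37 °C in complete medium. Intracellular ATP was measured by CellTiter-Glo luminescence, and AC50 values came from Hill-equation fits of concentration-response data.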

Test [18] in a line: Cellular Toxicity (caspase-3) HepG2 (AID 654).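 Also: cells exposed to compound for 16 hours before reading; 0% = DMSO alone and 100% = caspase signal from 100 µM tamoxifen.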 The note with it: HepG2 caspase-3 activation, luminescence; series mostly up to 92.2 µM. An outline of the steps: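 Cells plated 5 hr at 37 °C, compound added, incubated 16 hr at 37 °C. Caspase-Glo 3/7 reagent followed, 20 min at room temperature, then luminescence read. Activation scored as signal increase; AC50 from Hill fit.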

Test [19] can be described thus: Cellular Toxicity (caspase-3) Jurkat (AID 655).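 Also: cells exposed to compound for 16 h at 37 °C before reading.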 The note with it: Jurkat caspase-3 activation, luminescence; series mostly up to 92.2 µM. An outline of the steps:
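Jurkat cells (5000/well) in complete medium were treated with compounds for 16 hr at 37 °C, then Caspase-Glo 3/7 luminescence was read after 20 min at room temperature. Data normalized to DMSO (basal) and 100 uM tamoxifen (100%); AC50 from Hill fit.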

3',5'-cyclic-AMP phosphodiesterase 4B (Homo sapiens), sequence (Q07343 whole entry, looked up): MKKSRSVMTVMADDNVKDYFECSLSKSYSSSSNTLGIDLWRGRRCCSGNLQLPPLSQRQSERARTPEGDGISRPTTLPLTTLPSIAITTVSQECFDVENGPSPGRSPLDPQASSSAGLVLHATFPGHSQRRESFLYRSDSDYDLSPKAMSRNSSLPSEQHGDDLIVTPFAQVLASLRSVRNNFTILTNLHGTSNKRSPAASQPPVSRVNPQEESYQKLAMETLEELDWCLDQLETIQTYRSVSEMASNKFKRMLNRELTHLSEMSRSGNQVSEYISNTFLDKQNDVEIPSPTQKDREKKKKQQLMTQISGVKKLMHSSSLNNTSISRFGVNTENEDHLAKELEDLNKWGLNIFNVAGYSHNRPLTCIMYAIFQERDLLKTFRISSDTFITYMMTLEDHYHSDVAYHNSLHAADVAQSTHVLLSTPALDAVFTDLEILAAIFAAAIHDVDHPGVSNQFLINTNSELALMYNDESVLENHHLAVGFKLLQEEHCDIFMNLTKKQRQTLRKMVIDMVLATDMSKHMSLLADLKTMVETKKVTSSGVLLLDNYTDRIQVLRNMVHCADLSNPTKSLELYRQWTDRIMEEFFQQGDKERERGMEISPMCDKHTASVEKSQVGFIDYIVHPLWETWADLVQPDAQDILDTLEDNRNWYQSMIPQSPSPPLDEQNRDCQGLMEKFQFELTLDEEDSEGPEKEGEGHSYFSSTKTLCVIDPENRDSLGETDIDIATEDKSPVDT
Glucocorticoid receptor (Homo sapiens), sequence (P04150 whole entry, looked up, the tested form may be a part): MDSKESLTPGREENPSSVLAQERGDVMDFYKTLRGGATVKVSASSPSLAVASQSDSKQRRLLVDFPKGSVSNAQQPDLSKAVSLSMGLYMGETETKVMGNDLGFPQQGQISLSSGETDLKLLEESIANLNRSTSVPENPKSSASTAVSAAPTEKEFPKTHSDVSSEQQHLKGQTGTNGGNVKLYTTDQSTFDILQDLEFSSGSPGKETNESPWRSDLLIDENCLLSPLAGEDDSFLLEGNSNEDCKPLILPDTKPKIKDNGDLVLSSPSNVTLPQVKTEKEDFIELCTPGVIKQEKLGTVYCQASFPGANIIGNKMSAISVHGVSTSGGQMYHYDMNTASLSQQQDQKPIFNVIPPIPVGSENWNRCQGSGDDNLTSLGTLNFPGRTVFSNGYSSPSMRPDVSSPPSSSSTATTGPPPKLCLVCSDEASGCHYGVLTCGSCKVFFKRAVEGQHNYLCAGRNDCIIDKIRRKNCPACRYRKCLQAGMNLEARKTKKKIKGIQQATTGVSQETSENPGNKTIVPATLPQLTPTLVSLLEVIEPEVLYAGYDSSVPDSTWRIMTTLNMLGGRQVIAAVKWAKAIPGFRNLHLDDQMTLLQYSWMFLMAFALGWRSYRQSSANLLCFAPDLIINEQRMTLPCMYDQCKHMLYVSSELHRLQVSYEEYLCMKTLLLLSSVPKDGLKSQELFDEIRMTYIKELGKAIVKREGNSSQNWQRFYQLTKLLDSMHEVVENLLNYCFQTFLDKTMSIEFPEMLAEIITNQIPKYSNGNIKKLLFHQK
Cytochrome P450 1A2 (Homo sapiens), sequence (P05177 whole entry, looked up): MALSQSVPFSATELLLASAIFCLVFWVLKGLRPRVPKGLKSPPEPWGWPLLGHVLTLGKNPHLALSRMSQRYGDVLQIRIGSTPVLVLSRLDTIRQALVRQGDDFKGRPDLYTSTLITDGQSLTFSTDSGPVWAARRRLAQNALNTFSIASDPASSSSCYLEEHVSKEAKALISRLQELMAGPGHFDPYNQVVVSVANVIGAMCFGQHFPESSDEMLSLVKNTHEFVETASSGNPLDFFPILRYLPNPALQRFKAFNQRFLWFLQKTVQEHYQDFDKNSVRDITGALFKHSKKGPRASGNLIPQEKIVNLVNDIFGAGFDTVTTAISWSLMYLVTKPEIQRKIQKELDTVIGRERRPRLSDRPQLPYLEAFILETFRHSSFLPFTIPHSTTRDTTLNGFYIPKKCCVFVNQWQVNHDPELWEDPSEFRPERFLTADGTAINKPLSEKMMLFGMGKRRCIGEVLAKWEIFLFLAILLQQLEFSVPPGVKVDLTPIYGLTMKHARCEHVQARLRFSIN

Turning to `CN1[C@@H](CC(=O)c2ccccc2)CCC[C@H]1C[C@H](O)c1ccccc1`, the activity change, negative = inhibition in test [1] (at 17.2 µM (top of the series)) is 1.25%. Moreover, the activity, negative = inhibition in test [2] (at 17.2 µM (top of the series)) is 5.71%.
Taken in the same sequence, the figures for `CCOc1ccc2nc(S(N)(=O)=O)sc2c1` were 7.72% and 12.3%.
With `Ic1ccc(N2CCN(Cc3c[nH]c4ncccc34)CC2)cc1`, in test [3], the activity change, negative = inhibition is 0.65%. The activity, negative = inhibition in [2] (at 38 µM (top of the series)) is -23%. In addition, the Potency in [4] and in test [5] was greater than 46 µM throughout. Besides, the molecule was classed as inactive in [6].
With `N=c1ccn2c(n1)O[C@H]1[C@H](O)[C@@H](CO)O[C@H]12`, the Potency result in [7] and in test [8] was “inactive” each time. The molecule was called inactive in test [6].
For the molecule `Nc1ccc(O)c([N+](=O)[O-])c1`, the Potency is greater than 92 µM in test [9]; 20.7 µM in [10]; greater than 92 µM in [11]; greater than 92 µM in test [12]; greater than 92 µM in [13]; 25.1 µM (active) in test [14]. Also, the Potency entry in test [8], in test [15], in [16], in test [18] and in test [19] was “inactive” in each case. For the same molecule, the activity change, negative = cytotoxicity in test [17] is 0.95%.
Turning to `O=C1CN(/N=C/c2ccc([N+](=O)[O-])o2)C(=O)N1`, the Potency in test [9] was greater than 92 µM; in test [10], 7.84 µM (active); in test [12], greater than 92 µM. Also, the Potency result in test [8], in test [15], in test [18] and in [19] was “inactive” each time. For the same molecule, in test [14], the activity change, negative = cytotoxicity was -97.7% (active).
Take `O=C(Nc1ccccc1)c1cc([N+](=O)[O-])ccc1Cl`: the Potency is 5.01 µM (active) and 631 nM (active) in test [7]; greater than 46 µM in test [4]; greater than 46 µM in test [5]. Further, the activity change, negative = inhibition in test [3] is -5%. For the same molecule, the activity, negative = inhibition in test [2] (at 38 µM (top of the series)) was -18.8%. The Potency entry in test [8] was “inactive”. Also, the call in test [6] was inactive.
For `COc1cc(CNC(=O)CCCC/C=C/C(C)C)ccc1O`, the Potency is greater than 92 µM in test [9]; greater than 92 µM in test [10]; greater than 92 µM in test [11]; greater than 92 µM in [12]; greater than 92 µM in test [13]; 5.01 µM (active) in [14]. The Potency result in [8], in test [16], in test [18] and in [19] was “inactive” each time. Further, the activity change, negative = cytotoxicity in test [17] was -16.6%.
For the molecule `O=Nc1ccc2oc(=O)ccc2c1`, the activity change, negative = inhibition in test [1] (at 38 µM (top of the series)) is 22.8%. In addition, the Potency in [5] was greater than 46 µM. Also, the Potency entry in test [8] was “inactive”. Also, in test [6], the result was inactive.
For `O=C(O)c1cc(O)c(O)c(O)c1`, the Potency in test [9] and in test [12] was greater than 92 µM in each case. Also, the Potency entry in test [8], in [15], in [18] and in test [19] was “inactive” in each case. The activity change, negative = cytotoxicity was -98.1% (active) in test [14] and -19.1% in test [17].
Consider `C[C@@H](NC(=O)/C(C#N)=C/c1ccc(O)c(O)c1)c1ccccc1`, for which the Potency in test [7] is 31.6 µM (active); in test [4] it was greater than 46 µM; in test [8], 12.6 µM (active).
In the case of `N[C@@H](CC(=O)O)C(=O)O`, the Potency in test [4] was greater than 46 µM.
